Screens as filed in PubChem BioAssay.
EWS-Fli inh = inhibitors of EWS/Fli oncoprotein transcriptional activity | A673 NR0B1-luciferase reporter, viability-normalised | inhibition, % at 12.6 µM | 0.67% of 350,000 active;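 active = mean inhibition of at least 50% after viability correction, with every replicate also passing that limit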;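 note: firefly luciferase signal divided by Alamar Blue viability fluorescence both relative to DMSO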
TWEAK-Fn14 inh = TWEAK-Fn14 signaling inhibition; TWEAK-stimulated Fn14 reporter cells, luciferase luminescence, 8 h; inhibition, % at 10 µM; 2% of 360,000 active; in the data active = inhibition above about 50%
TROY signal inh = blocks TROY-dependent signaling in reporter cells; Q293 LMP1-TROYcd NF-kB luciferase reporter, 4 h; inhibition, % at 10 µM; 0.98% of 360,000 active; AID 1347056;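 active = compounds whose plate-normalised and pattern-corrected inhibition of the luciferase reporter signal at the single screening dose is 50% or more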
LGR2 antag = inhibitors of bursicon-induced Drosophila LGR2 receptor cAMP signaling; AID 720647; inhibition, % at 9.99 µM; HEK293 LGR2, CRE-luciferase, bursicon-stimulated, 4 h; 0.35% of 380,000 active;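 active = drop in luminescence signal, shown as inhibition above about 50% in the replicate tests, limit read from the data, passing the limit was not always enough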;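 note: agonist challenge used bursicon conditioned medium at about half maximal strength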
LMP1 NFkB inh = inhibitors of Epstein-Barr LMP1-induced NF-kappaB reporter; 0.69% of 350,000 active; inhibition, % at 12.5 µM; LMP1-induced NF-kappaB luciferase reporter cells, luminescence; AID 504558; in the data active = inhibition above about 41%;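 note: 0% = neutral control wells and 100% = reference inhibitor control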
* hit, by the source's call; ? = inconclusive; . = no result given. In the library only some 2.5% were active in any assay of this set; here they are far more common.

SMILES | EWS-Fli inh | TWEAK-Fn14 inh | TROY signal inh | LGR2 antag | LMP1 NFkB inh
CN(C)c1ccc(C(=O)Nc2nc3c(s2)CCCC3)cc1 | 8 | 72* | 23 | ? | -19
COc1ccc(S(=O)(=O)N(C)C[C@H]2Oc3ccc(NC(=O)Nc4ccc(C(F)(F)F)cc4)cc3C(=O)N([C@H](C)CO)C[C@@H]2C)cc1 | 1 | 58* | 30 | -6 | -5
CCNC(=O)[C@@H]1[C@@H](CO)[C@@H]2Cn3c(ccc(-c4ccccc4F)c3=O)[C@H]1N2CC1CC1 | 3 | . | . | -9 | .
CCOC(=O)c1cc([N+](=O)[O-])c([N+](=O)[O-])cc1NC(C)=O | 62* | 49 | 6 | -3 | 22
Cc1cccc(NC(=S)NNc2ncc(C(F)(F)F)cc2Cl)c1 | . | 25 | 41 | -7 | 14
COc1cc(OC)c2c(-c3cccc(-c4ccc(OC(F)(F)F)cc4)c3)cc(=O)oc2c1 | -3 | 14 | 14 | 5 | 18
CN(C)S(=O)(=O)N1CCC(Oc2ccc(C(=O)NC3Cc4ccccc4C3)cc2)CC1 | -23 | 52* | 27 | -13 | 1
COc1cc(OC)c(C(=O)C=Cc2ccc(OC)c(OC)c2)c(OC)c1 | -7 | -6 | 8 | 10 | 5
O=C(C1CCCC1)N1CCCC(Nc2ccc(F)cc2)C1 (stereo not given) | . | -4 | -7 | 20 | 7
NCCCN1CCOCC1 | . | 5 | 4 | . | 6
COc1ccc(S(=O)(=O)Nc2ccc3c(c2)[C@H]2C[C@H](CC(=O)O)O[C@@H](CO)[C@H]2O3)cc1 | 4 | . | . | 0 | .
COc1cccc(NC(=O)N2C[C@H](O)COC[C@@H]3O[C@@H](CC(=O)NC4CCC4)CC[C@H]32)c1 | 4 | . | . | 4 | .
C[C@@H]1CN([C@H](C)CO)C(=O)c2cccc(NC(=O)C3CC3)c2O[C@H]1CN(C)C | 1 | . | . | -1 | .
OCCc1ccccc1 | -6 | . | . | -17 | .
COc1cc(OC)cc(C(=O)NNC(=O)c2ccc3ccccc3n2)c1 | 23 | 37 | 57* | -10 | 13
c1ccc(-n2cnc3cc(NCc4ccccn4)ccc32)cc1 | -48 | 57* | 42 | -32 | 13
COc1ccc(CC(=O)N2N=C(c3ccncc3)CC2(O)C(F)(F)F)cc1 (stereo not given) | 53* | 10 | 8 | 9 | 10
Cc1cccc(/C=N/NC(=O)c2cc(Br)ccc2OCc2ccccc2)n1 | 50 | -11 | 13 | 0 | 7
O=C(C[C@@H]1C[C@@H]2c3cc(NC(=O)Cc4ccncc4)ccc3O[C@@H]2[C@@H](CO)O1)NCc1ccccn1 | 6 | . | . | 6 | .
C[C@@]12C(=O)N(Cc3ccccc3)CC(=O)N1[C@H](/C=C/c1ccccc1)[C@@H]1C(=O)N(c3ccccc3)C(=O)[C@@H]12 | -5 | . | . | . | 82*
O=C(O)c1cc(C(=O)O)cc(-c2ccc(/C=c3/sc4nc5ccccc5n4c3=O)o2)c1 | . | . | . | . | -4
CNC[C@@H]1Oc2ncc(Br)cc2C(=O)N([C@@H](C)CO)C[C@@H]1C | -5 | . | . | 0 | .
COc1cc(C(=O)OCC(=O)Nc2sccc2C(N)=O)cc(OC)c1OC | 61* | 31 | 33 | -6 | 7
O=C(CCN1C(=O)c2ccccc2S1(=O)=O)Nc1ccc2c(c1)OCCO2 | -7 | 13 | -39 | -20 | 4
CCOc1ccc(S(=O)(=O)Nc2ccc(C(=O)N(CC)CC(=O)NCc3cccs3)cc2)cc1 | 3 | 74* | 1 | -5 | -3
SMILES | EWS-Fli inh | TWEAK-Fn14 inh | TROY signal inh | LGR2 antag | LMP1 NFkB inh
COC(=O)c1ccc(N/C=C/C(=O)c2ccccc2)cc1 | -50 | 51* | -21 | -37 | -12
CCN(C(=O)c1ccc(C(C)(C)C)cc1)c1nnc(Cn2nnc3ccccc32)s1 | . | 73* | 40 | . | 2
Fc1ccc(NC2=NCCCCC2)cc1 | -2 | 12 | 1 | -12 | -7
Cc1ccc(S(=O)(=O)N(C)C[C@@H]2Oc3c(NC(=O)CCCCCC(=O)Nc4ccccc4N)cccc3C(=O)N([C@H](C)CO)C[C@@H]2C)cc1 | -16 | . | . | -10 | .
C[C@H](CO)N1C[C@H](C)[C@H](CN(C)C(=O)C2CC2)Oc2ncc(-c3ccc(C(=O)N(C)C)cc3)cc2C1=O | -21 | . | . | -32 | .
S=C(NNc1ccnc2cc(Cl)ccc12)Nc1ccccc1Cl | . | 64* | 66* | -7 | 21
Cc1cc(C2=NNC(=NC3CC3)SC2)c(C)n1-c1ccccc1 | 89* | 96* | 47 | -4 | 74*
CC(C)(C)c1ccc(C(=O)NC(=S)Nc2nc3c(s2)CCCC3)cc1 | -6 | 82* | 84* | 16 | 5
CN(C)CCCN(C(=O)COc1ccc(Cl)cc1)c1nc2cc3c(cc2s1)OCO3 | 61* | -9 | -59 | 2 | 3
COc1ccc(/C=N/Nc2ncccc2[N+](=O)[O-])c(OC)c1 | -136 | 72* | 52* | 66* | -9
CCO[C@@H]1OC(C(=O)NCc2nc3ccccc3[nH]2)=C[C@H](C2CC2)[C@H]1CCCO | 44 | -6 | 7 | -12 | 3
